Measurements published in PubChem BioAssay (NCI).
Several values for one entry are separate records, joined by “and”; a condition that tells them apart may be missing. Identical values can stand only once. The panel holds about 83,000 compounds, 20% with a hit somewhere; the sample as a whole holds those more often.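 Growth was measured after 48 h exposure to one concentration of compound in 96-well plates. Values under 10 count as active.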 Unmarked numbers belong to inactive results. Activity calls are given as the source filed them.

tested on: MDA-MB-468 breast; test: NCI-60 one-dose screen, 48 h (100 = growth as untreated, 0 = no growth, -100 = all killed); details: 10 µM unless noted

Row | SMILES | growth
1 | COc1ccc(/C=C\c2nc3ccccc3s2)cc1OP(=O)(O)O | 12.4%
2 | CCOC(=O)C(Cc1ccc(OC)cc1)C(=O)OCC | 55.3%
3 | O=C1/C(=C/c2ccc(F)cc2)COc2ccc(O)c(O)c21 | -2.42% (active)
4 | COc1ccc(Nc2nc(N)nc3c2CCc2occc2-3)cc1 | 101%
5 | COc1ccc(/C=C/C(=O)c2cc3c(N)c(C(=O)Nc4ccccc4)sc3nc2C)cc1 | 15.3%
6 | CCN(CC)CCCCCCCNc1cc(OC)cc2c(C)ccnc12 | 40.5%
7 | Cc1ccc(C23CCC(=O)N2CCc2cncn23)cc1 (stereo not given) | 85.2%
8 | O=C1/C=C/[C@@H](O)[C@@H]2C[C@@H](O)C[C@H]2/C=C/CCC[C@H](CCOCc2ccccc2)O1 | -41.9% (active)
9 | Cc1nc2cc(Nc3nc(Nc4ccc(F)cc4)nc(N4CCCC4)n3)ccc2n1Cc1ccccc1 | -63.3% (active)
10 | N#Cc1ccc(C(=O)CSc2nc(Nc3ccc(S(N)(=O)=O)cc3)c3ccccc3n2)cc1 | 105%
11 | CN[C@]12CC3(C=CC(=O)C=C3)O[C@@]1(Cc1ccc(OC)cc1)N(C)C(=O)N2 | 36.4%
12 | Cc1ccc(C2=NN(C)C(=O)C3(CCCC3)C2)cc1 | 98.7%
13 | CCN(CC)CCC(CNc1c2ccc([N+](=O)[O-])cc2nc2cc(OC)c(OC)cc12)c1ccccc1 (stereo not given) | -58% (active) and -86.9% (active)
14 | N=C1c2nc3n(c2C(=O)c2nc4n(c21)CCCCC4)CCCCC3 | 99.8%
15 | C[C@@H]1CC2C3C[C@H](F)C4=CC(=O)C=C[C@]4(C)[C@@]3(F)[C@@H](O)C[C@]2(C)[C@@]1(O)C(=O)CO (stereo not given in full) | 102%
16 | Oc1ccc(-c2nnc(SCc3ccc(O)c4ncccc34)n2-c2ccccc2)cc1 | -13.6% (active)
17 | C#C[C@@]1(O)[C@@H](CO)O[C@@H](n2ccc3c(N)ncnc32)[C@@H]1O | -45.3% (active)
18 | COc1ccc2c(c1)N(CCO)C1=C(C(=O)OC1)C2c1cc(OC)c(OC)c(OC)c1 (stereo not given) | 3.62% (active)
19 | NC(=O)c1c(Nc2ccccc2)nn2cc(-c3nc4ccccc4s3)c(N)nc12 | 101%
20 | COc1cc(C(=O)/C=C/c2cccnc2Nc2ccc(Cl)cc2)cc(OC)c1OC | -80.1% (active)

Row | SMILES | growth
21 | NNc1ccc(Cl)cc1Cl | 91.5%
22 | COc1cc(CCC[P+](c2ccccc2)(c2ccccc2)c2ccccc2)c(OC)c(OC)c1OC | 30.3%
23 | Cc1ccc(Nc2nnc(-c3cc(-c4ccncc4)n(-c4ccccc4)n3)s2)cc1 | 48.7%
24 | O=c1ccn(Cc2cn(-c3c4ccccc4nc4ccccc34)nn2)c(=O)[nH]1 | -50.8% (active)
25 | CNC(=O)c1cc(Oc2ccc3c(c2)sc2nc(-c4ccc(NC(=O)[C@@H](NC(=O)OC)C(C)C)cc4)cn23)ccn1 | 28.4%
26 | C=C1CCC2C3(C)COC(c4cccc(Cl)c4)OC3CCC2(C)C1/C=C/C1=CCOC1=O (stereo not given) | 43.6%
27 | COc1ccc([C@H]2[C@H](O)C(=O)N2c2cc(OC)c(OC)c(OC)c2)cc1Cl | 10.9%
28 | Cc1ccc(NCCN(C)C)c2c(=O)c3ccccc3sc12 | 26%
29 | c1cc(OCCN2CCCCC2)cc(-c2n[nH]c3ccc(-c4ncn[nH]4)cc23)c1 | 93%
30 | O=C(Nc1ccc(OCc2nnc(-c3ccccc3)o2)c(F)c1)Nc1ccc(Cl)c(C(F)(F)F)c1 | 1.01% (active)
31 | Nc1ccc(N2CCOCC2)cc1 | 96.9%
32 | N#Cc1c(-c2ccc(Cl)cc2)nc(NN=Cc2ccco2)nc1N1CCOCC1 | 30.9%
33 | Cn1cc2c(c1)-c1c(sc3nc(-c4ccc(NC(=O)Nc5cc(C(C)(C)C)on5)cc4)cn13)CC2 | 68.8%
34 | CCN(CC)CC(=O)Nc1c(C)cc(C(=O)NN)cc1C | 107%
35 | CCN(CC)c1ccc(/C=N/N=C(N)N)cc1 | 26%
36 | C#COc1cccc(Nc2ncnc3cc(NC(=O)[C@@H](C)Cl)ccc23)c1 | 12% [6.25 µM]
37 | CC(=O)Nc1nc(C(=O)N2N=C(C)/C(=C/c3cccs3)C2=O)cs1 | 103%
38 | O=[N+]([O-])c1ccc2nc3c4ccccc4c4ccccc4c3nc2c1 | 75.2%
39 | COc1cc2c(c(OC)c1OC)CCC(c1cccc(C(=O)Nc3cccc(Cl)c3)c1)O2 (stereo not given) | 77.4%
40 | Cc1ccc(Nc2cc(=S)nc(N)[nH]2)cc1C | 84.8%
